From the supplement of paper PMC11732987, “Enantioselective OTUD7B fragment discovery through chemoproteomics screening and high-throughput optimisation” (Communications Chemistry, 2025)

Tests used:
Experiment in all cases: log2 ratio of Biotin-Ahx-Ub-VS probe labelling (fragment/DMSO); higher = less target engagement (more negative = stronger competition), active = hit call of the paper (q ≤ 0.05, log2 ratio ≤ -1)
Conditions in all cases: compound concentration: 200 uM; treatment time: 3 h
USP19 = target: T1, USP19 (UniProt O94966)
T1 sequence (whole entry): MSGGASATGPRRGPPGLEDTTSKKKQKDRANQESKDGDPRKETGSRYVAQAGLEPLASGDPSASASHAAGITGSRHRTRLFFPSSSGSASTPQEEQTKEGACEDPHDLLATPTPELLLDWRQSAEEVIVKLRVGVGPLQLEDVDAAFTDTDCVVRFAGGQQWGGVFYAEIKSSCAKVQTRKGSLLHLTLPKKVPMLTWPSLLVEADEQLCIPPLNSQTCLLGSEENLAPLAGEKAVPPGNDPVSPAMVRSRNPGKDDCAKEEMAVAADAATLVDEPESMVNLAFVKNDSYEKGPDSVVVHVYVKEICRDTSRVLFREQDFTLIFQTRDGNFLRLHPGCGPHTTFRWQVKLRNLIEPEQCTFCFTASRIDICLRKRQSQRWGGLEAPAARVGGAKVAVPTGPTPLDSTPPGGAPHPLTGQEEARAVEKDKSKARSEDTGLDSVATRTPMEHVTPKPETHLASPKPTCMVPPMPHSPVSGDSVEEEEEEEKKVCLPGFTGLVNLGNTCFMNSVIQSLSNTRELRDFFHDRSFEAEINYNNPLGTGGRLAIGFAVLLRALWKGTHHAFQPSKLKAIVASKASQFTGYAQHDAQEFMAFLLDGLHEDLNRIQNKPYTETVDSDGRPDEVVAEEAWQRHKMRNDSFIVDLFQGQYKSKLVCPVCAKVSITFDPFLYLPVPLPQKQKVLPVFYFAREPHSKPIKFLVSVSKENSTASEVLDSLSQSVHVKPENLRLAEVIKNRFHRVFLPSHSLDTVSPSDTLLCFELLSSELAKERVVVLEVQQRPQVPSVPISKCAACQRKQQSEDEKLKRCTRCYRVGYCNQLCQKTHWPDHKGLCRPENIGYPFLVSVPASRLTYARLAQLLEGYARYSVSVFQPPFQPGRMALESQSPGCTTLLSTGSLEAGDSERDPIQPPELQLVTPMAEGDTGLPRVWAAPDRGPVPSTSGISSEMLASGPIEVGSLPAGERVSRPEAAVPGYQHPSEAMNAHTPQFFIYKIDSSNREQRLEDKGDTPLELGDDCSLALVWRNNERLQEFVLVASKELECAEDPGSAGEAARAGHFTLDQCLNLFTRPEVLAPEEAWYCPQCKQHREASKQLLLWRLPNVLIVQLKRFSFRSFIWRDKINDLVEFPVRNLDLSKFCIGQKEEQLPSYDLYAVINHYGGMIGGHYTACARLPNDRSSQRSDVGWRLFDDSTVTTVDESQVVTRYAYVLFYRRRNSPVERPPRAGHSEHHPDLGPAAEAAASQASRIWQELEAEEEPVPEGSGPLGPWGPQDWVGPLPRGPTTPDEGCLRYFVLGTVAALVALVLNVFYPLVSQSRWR
How it was run: (§1)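 Global-median-normalised Spectronaut label-free quantities were compared by unpaired t-test, and values are average log2 ratios of fragment over vehicle. Only proteins with ≥2 unique peptides were used. HEK293T lysate (495 µg per sample) was treated in triplicate with fragment at 200 µM or vehicle for 3 h and then with Biotin-Ahx-Ub-VS at 0.5 µM final for 1 h. Labelled DUBs were then NeutrAvidin-enriched, digested with LysC and trypsin, and run by diaPASEF LC-MS/MS.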

USP22 = target: T2, USP22 (UniProt Q9UPT9)
T2 sequence (whole entry): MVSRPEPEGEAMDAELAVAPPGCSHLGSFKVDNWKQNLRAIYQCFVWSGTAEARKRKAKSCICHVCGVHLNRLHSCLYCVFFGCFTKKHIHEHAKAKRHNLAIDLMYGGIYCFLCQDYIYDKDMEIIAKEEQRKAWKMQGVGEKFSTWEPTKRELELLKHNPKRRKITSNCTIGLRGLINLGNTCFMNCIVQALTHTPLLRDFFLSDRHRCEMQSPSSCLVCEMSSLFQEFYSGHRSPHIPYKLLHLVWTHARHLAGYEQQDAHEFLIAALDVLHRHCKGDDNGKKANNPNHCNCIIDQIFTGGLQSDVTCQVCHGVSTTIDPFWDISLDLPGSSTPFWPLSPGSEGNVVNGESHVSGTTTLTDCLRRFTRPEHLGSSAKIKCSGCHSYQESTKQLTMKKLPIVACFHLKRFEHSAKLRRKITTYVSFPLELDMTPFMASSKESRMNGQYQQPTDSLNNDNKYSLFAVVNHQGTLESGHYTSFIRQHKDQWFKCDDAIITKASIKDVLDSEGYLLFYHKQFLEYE
How it was run: as §1

USP24 = USP24 (UniProt Q9UPU5)
Sequence of USP24 (Q9UPU5 whole entry): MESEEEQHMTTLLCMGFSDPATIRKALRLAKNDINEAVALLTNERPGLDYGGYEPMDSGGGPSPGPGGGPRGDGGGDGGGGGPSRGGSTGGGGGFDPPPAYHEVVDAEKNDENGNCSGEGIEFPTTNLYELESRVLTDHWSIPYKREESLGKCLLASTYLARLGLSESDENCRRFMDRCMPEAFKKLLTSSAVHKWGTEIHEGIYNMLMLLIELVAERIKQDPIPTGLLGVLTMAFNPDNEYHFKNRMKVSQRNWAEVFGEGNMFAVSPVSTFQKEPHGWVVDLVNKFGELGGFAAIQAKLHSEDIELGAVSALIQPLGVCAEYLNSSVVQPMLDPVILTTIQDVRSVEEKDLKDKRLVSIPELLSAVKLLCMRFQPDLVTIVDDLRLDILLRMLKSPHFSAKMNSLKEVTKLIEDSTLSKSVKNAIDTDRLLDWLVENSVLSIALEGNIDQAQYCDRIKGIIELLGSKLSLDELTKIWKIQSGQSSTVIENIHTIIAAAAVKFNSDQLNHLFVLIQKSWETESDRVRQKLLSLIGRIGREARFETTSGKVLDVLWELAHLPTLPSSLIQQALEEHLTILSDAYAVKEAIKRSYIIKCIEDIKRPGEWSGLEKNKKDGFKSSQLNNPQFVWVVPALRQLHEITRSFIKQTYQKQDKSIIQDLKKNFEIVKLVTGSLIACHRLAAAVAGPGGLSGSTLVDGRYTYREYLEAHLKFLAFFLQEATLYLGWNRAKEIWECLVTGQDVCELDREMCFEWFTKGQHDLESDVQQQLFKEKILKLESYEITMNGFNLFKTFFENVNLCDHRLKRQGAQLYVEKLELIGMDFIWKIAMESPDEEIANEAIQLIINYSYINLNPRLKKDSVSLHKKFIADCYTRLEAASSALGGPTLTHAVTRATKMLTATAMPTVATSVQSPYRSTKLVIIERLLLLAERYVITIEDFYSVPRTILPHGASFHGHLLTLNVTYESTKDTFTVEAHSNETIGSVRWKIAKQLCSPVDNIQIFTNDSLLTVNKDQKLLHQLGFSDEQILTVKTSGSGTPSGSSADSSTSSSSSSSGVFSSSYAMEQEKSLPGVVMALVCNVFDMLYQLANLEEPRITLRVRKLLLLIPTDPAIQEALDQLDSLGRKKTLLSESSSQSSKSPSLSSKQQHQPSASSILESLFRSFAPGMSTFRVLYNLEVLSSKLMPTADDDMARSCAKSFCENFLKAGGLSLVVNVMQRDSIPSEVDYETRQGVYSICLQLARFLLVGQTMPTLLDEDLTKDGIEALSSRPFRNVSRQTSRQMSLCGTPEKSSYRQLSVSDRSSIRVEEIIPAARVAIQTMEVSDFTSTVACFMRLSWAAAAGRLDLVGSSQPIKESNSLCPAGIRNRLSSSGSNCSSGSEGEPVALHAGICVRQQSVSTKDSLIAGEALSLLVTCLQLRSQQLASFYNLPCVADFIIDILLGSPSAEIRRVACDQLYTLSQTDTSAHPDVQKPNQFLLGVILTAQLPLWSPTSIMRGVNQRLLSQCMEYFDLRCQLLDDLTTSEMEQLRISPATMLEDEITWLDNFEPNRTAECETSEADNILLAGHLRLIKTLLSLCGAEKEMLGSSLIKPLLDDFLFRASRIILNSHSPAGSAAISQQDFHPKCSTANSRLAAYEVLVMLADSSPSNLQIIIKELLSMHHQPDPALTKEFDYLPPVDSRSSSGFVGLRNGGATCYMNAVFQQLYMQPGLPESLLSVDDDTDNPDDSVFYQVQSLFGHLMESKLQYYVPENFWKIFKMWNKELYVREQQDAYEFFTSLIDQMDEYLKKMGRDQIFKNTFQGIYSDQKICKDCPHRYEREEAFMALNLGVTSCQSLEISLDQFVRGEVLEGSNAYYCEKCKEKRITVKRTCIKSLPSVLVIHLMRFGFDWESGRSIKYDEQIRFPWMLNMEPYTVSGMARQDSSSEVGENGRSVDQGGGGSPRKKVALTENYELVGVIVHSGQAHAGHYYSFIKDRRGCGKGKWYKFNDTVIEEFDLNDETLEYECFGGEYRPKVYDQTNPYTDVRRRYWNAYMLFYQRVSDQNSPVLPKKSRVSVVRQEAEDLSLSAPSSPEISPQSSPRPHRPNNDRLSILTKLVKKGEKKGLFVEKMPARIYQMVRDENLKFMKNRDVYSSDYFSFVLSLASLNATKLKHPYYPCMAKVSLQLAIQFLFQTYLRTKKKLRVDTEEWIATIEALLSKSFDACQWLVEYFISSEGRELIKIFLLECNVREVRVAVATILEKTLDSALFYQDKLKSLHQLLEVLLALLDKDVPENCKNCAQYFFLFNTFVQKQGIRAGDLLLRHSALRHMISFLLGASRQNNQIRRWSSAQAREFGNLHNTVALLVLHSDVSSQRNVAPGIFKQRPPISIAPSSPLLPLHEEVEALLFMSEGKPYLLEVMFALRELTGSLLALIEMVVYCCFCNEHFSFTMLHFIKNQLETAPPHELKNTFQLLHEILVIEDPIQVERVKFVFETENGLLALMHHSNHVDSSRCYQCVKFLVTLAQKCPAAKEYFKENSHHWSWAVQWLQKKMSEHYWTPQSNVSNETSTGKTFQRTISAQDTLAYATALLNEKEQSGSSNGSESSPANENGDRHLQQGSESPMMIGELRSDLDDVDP
How it was run: as §1

USP25 = target: T3, USP25 (UniProt Q9UHP3)
T3 sequence (whole entry): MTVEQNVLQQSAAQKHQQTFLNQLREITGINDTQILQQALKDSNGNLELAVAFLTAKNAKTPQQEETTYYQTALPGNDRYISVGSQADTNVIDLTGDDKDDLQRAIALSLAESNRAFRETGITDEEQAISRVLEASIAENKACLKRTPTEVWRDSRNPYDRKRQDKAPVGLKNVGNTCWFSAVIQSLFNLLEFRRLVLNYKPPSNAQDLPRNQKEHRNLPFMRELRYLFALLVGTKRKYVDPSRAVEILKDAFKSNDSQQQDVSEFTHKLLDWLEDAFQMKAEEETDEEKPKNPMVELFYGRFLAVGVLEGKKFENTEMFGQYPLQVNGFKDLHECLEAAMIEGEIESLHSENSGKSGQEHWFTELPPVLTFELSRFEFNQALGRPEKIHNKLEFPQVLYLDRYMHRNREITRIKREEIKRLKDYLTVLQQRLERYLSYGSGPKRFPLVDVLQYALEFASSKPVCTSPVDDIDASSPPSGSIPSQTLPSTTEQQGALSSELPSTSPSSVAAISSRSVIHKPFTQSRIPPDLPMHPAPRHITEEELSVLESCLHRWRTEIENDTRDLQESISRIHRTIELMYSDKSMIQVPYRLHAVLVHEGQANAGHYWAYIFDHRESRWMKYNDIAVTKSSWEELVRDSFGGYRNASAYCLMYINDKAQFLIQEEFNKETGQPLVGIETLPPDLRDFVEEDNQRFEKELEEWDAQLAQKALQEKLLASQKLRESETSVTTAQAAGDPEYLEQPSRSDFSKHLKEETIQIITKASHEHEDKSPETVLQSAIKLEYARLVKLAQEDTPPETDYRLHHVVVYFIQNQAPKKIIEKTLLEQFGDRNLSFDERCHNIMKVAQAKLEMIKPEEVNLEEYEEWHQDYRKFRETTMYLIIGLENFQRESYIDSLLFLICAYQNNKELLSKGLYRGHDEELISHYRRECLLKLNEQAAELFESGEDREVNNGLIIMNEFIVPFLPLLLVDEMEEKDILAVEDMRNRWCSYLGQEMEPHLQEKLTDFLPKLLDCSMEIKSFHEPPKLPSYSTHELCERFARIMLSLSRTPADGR
How it was run: as §1

USP28 = target: T4, USP28 (UniProt Q96RU2)
T4 sequence (whole entry): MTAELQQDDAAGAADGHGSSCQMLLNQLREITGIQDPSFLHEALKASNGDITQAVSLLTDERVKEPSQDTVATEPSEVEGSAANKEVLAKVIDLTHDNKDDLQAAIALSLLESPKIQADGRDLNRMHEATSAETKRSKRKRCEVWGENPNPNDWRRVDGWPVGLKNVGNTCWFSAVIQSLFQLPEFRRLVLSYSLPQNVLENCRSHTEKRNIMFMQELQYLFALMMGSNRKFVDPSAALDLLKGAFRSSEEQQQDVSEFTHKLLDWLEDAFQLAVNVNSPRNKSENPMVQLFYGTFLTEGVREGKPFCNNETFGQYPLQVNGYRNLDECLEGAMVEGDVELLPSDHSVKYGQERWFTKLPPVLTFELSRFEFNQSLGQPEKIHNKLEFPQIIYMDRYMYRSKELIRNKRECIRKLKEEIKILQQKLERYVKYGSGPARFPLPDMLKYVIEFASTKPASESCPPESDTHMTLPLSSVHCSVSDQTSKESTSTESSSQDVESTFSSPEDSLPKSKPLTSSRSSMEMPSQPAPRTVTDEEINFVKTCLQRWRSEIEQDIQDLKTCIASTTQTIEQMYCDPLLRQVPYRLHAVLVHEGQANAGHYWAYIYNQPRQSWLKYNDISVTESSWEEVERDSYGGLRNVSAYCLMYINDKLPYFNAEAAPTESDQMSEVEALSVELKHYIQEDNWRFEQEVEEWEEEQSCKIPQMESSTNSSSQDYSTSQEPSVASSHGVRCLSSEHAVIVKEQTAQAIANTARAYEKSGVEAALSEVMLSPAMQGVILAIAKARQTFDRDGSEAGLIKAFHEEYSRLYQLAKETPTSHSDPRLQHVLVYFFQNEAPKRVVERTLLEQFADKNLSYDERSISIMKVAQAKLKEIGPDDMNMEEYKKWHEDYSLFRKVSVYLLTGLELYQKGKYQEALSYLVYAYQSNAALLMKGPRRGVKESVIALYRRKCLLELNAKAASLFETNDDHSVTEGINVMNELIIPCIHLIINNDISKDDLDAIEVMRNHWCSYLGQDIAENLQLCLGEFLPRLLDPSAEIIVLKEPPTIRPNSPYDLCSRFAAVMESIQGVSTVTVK
How it was run: as §1

Measured: log2 ratio of Biotin-Ahx-Ub-VS probe labelling

CC(NC(=O)CCl)c1cc2n(n1)CCCC2.Cl (stereo not given)
inactive: USP19 -0.153 | USP22 0.0191 | USP24 -0.262 | USP25 -0.378 | USP28 -0.582
